Data from PubChem BioAssay (Tox21).
Values joined by “and” are separate entries in the source; they are usually repeats but may differ in a detail not shown here. Identical values can stand only once. Inconclusive results are not listed. Where a call stands in place of a potency, no number is given. The source holds several records for some structures; these can differ, active in one and inactive in another. Active and inactive are the calls of the source. Calls come from the whole dose curve; as a rule, active = well fitted curve in the direction sought with a large enough effect in the repeat runs; inconclusive = weak or mixed curves; inactive = no such curve, though single readings can be large; an effect the other way counts as inactive or inconclusive.

System: not listed separately
Assay: qHTS assay to identify small molecule antagonists of the estrogen related receptor (ERR) signaling pathway from Tox21 library - cell viability counter screen (AID 1224834); note: nearly all actives have a fitted effect of over 30% in size
Details: ERR reporter cells viability, CellTiter-Fluor, 17.5 h; series mostly up to 92.4 µM
Outline: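 Fluorescence from CellTiter-Fluor gives the viability read-out, taken 30 min after reagent addition. Before that, ERR cells seeded 6 h earlier were incubated with compounds for 17.5 h at 37 C.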

Row | SMILES | Potency
1 | O=C1C(c2[nH]c3ccccc3c2O)=Nc2ccccc21 | inactive
2 | CCCCCCCCCCCCCCCCO | inactive
3 | CCOCC(=O)O | inactive
4 | CC(C)OC(=O)COc1ccc(Cl)cc1Cl | inactive
5 | CCCCOC(=O)c1ccc(N)cc1 | inactive
6 | COc1ccc([N+](=O)[O-])cc1N | inactive
7 | O=[N+]([O-])c1ccc2nc[nH]c2c1 | inactive
8 | CCNC(=S)NCC | inactive
9 | COc1cc(OC)c(C(=O)CCCN2CCCC2)c(OC)c1 | inactive
10 | C=CC(=O)OCCC(=O)O | inactive
11 | CCO[Si](CCCN)(OCC)OCC | inactive
12 | O=C(OCC1CCC2OC2C1)C1CCC2OC2C1 (configuration not stated) | inactive
13 | COc1ccc(C)cc1N | inactive
14 | C=CC[N+](C)(C)CC=C | inactive
15 | O=C1CCCC1 | inactive
16 | CCCCCCC=O | inactive
17 | COCCCN | inactive
18 | C=C(C)C(=O)OCC(C)C | inactive
19 | CC1(C)CC(N)CC(C)(CN)C1 (configuration not stated) | inactive
20 | COc1ccccc1OCC(O)CO (configuration not stated) | inactive
21 | CCCCC(C=O)CC (configuration not stated) | inactive
22 | CC(C)=CCl | inactive

Molecular target: Luciferin 4-monooxygenase (Photinus pyralis) (UniProt P08659)
Sequence (P08659 whole entry, looked up): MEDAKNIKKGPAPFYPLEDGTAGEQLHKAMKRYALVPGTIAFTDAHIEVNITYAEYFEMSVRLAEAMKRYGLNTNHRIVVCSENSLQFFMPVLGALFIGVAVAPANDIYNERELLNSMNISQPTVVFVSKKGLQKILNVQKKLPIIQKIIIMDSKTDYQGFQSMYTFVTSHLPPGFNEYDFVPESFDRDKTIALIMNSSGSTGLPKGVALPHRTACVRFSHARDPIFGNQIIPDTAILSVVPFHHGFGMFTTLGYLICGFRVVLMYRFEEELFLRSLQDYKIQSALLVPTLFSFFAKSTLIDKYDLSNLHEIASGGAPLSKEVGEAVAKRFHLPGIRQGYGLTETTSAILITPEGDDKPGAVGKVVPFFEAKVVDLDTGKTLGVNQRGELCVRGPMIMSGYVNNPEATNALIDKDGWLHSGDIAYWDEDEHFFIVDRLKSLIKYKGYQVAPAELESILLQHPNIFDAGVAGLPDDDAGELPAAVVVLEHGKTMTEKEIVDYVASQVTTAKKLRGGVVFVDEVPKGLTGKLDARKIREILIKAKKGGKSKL
Assay: qHTS assay to identify small molecule inhibitors of firefly luciferase (AID 1224835); note: nearly all actives have a fitted effect of over 25% in size; note: potency is the fitted concentration of half-maximal effect
Details: purified P. pyralis luciferase, luminescence inhibition; series mostly up to 115 µM
Outline: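 Inhibition of purified Photinus luciferase is measured by luminescence. Substrate levels (D-luciferin, ATP) sit at their KM values. Each compound is tested in a concentration series.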

Row | SMILES | Potency
23 | Cc1ccc(S(=O)(=O)N=C=O)cc1 | inactive
24 | CC(C)(C#N)c1cc(Cn2cncn2)cc(C(C)(C)C#N)c1 | inactive
25 | O=C1C(c2[nH]c3ccccc3c2O)=Nc2ccccc21 | inactive
26 | C=Cc1ccc(C)cc1 | inactive
27 | CC(=O)OC1CC(C)OC(C)O1 (configuration not stated) | inactive
28 | CCCCCCCCCCCCCCCCO | inactive
29 | CCOCC(=O)O | inactive
30 | N#Cc1ccccc1 | inactive
31 | CC(C)OC(=O)COc1ccc(Cl)cc1Cl | 35 µM (active)
32 | CCCCOC(=O)c1ccc(N)cc1 | inactive and 34.7 µM (active)
33 | O=C(O)c1ccc(C(=O)O)c(C(=O)O)c1 | inactive
34 | C[C@]12CC[C@@H]3c4ccc(O)cc4CC[C@H]3[C@@H]1C[C@@H](O)[C@@H]2O | inactive
35 | COc1ccc([N+](=O)[O-])cc1N | inactive
36 | O=[N+]([O-])c1ccc2nc[nH]c2c1 | inactive
37 | CCNC(=S)NCC | inactive
38 | COc1cc(OC)c(C(=O)CCCN2CCCC2)c(OC)c1 | inactive
39 | CC(C)c1cccc(C(C)C)c1 | inactive
40 | C=CC(=O)OCCC(=O)O | inactive
41 | CCO[Si](CCCN)(OCC)OCC | inactive

Row | SMILES | Potency
42 | O=C(OCC1CCC2OC2C1)C1CCC2OC2C1 (configuration not stated) | inactive
43 | COc1ccc(C)cc1N | inactive
44 | CSc1ccc(Cl)cc1 | inactive
45 | C=CC[N+](C)(C)CC=C | inactive
46 | O=C1CCCC1 | inactive
47 | CC(C)CCCCCCCOC(=O)CCCCC(=O)OCCCCCCCC(C)C | inactive
48 | CCCCCCC=O | inactive
49 | C=CCCCCCCCCC(=O)O | inactive
50 | COCCCN | inactive
51 | CCOC(=O)n1ccn(C)c1=S | inactive
52 | C=C(C)C(=O)OCC(C)C | inactive
53 | CC1(C)CC(N)CC(C)(CN)C1 (configuration not stated) | inactive
54 | COc1ccccc1OCC(O)CO (configuration not stated) | inactive
55 | CCCCC(C=O)CC (configuration not stated) | inactive
56 | C=C(C)CNCC | inactive
57 | CC(C)(C)c1cc(Cc2cc(C(C)(C)C)c(O)c(C(C)(C)C)c2)cc(C(C)(C)C)c1O | inactive
58 | Clc1ccccn1 | inactive
59 | CC(C)=CCl | inactive

System: not listed separately
Assay: qHTS assay to identify small molecule agonists of the constitutive androstane receptor (CAR) signaling pathway - cell viability counter screen (AID 1224836); note: nearly all actives have a fitted effect of over 45% in size
Details: HepG2-CYP2B6-hCAR viability, CellTiter-Fluor, 23 h, PK11195 added to every well; series mostly up to 92.4 µM
Outline: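 Cell viability multiplexed with the CAR agonist screen: CellTiter-Fluor fluorescence after 23 hr at 37 C. HepG2-CYP2B6-hCAR cells got compounds at 15 concentrations with PK11195 at 0.75 uM final.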

Row | SMILES | Potency
60 | Cc1ccc(S(=O)(=O)N=C=O)cc1 | inactive
61 | CC(C)(C#N)c1cc(Cn2cncn2)cc(C(C)(C)C#N)c1 | inactive
62 | O=C1C(c2[nH]c3ccccc3c2O)=Nc2ccccc21 | inactive
63 | C=Cc1ccc(C)cc1 | inactive
64 | CC(=O)OC1CC(C)OC(C)O1 (configuration not stated) | inactive
65 | CCCCCCCCCCCCCCCCO | inactive
66 | CCOCC(=O)O | inactive
67 | N#Cc1ccccc1 | inactive
68 | CC(C)OC(=O)COc1ccc(Cl)cc1Cl | inactive
69 | CCCCOC(=O)c1ccc(N)cc1 | inactive
70 | O=C(O)c1ccc(C(=O)O)c(C(=O)O)c1 | inactive
71 | C[C@]12CC[C@@H]3c4ccc(O)cc4CC[C@H]3[C@@H]1C[C@@H](O)[C@@H]2O | inactive
72 | COc1ccc([N+](=O)[O-])cc1N | inactive
73 | O=[N+]([O-])c1ccc2nc[nH]c2c1 | inactive
74 | CCNC(=S)NCC | inactive
75 | COc1cc(OC)c(C(=O)CCCN2CCCC2)c(OC)c1 | inactive
76 | CC(C)c1cccc(C(C)C)c1 | inactive
77 | C=CC(=O)OCCC(=O)O | inactive
78 | CCO[Si](CCCN)(OCC)OCC | inactive

Row | SMILES | Potency
79 | O=C(OCC1CCC2OC2C1)C1CCC2OC2C1 (configuration not stated) | inactive
80 | COc1ccc(C)cc1N | inactive
81 | CSc1ccc(Cl)cc1 | inactive
82 | C=CC[N+](C)(C)CC=C | inactive
83 | OCc1cccc(Oc2ccccc2)c1 | inactive
84 | O=C1CCCC1 | inactive
85 | CC(C)CCCCCCCOC(=O)CCCCC(=O)OCCCCCCCC(C)C | inactive
86 | CCCCCCC=O | inactive
87 | C=CCCCCCCCCC(=O)O | inactive
88 | COCCCN | inactive
89 | CCOC(=O)n1ccn(C)c1=S | inactive
90 | C=C(C)C(=O)OCC(C)C | inactive
91 | CC1(C)CC(N)CC(C)(CN)C1 (configuration not stated) | inactive
92 | COc1ccccc1OCC(O)CO (configuration not stated) | inactive
93 | CCCCC(C=O)CC (configuration not stated) | inactive
94 | C=C(C)CNCC | inactive
95 | CC(C)(C)c1cc(Cc2cc(C(C)(C)C)c(O)c(C(C)(C)C)c2)cc(C(C)(C)C)c1O | inactive
96 | Clc1ccccn1 | inactive
97 | CC(C)=CCl | inactive
